High-throughput results (PubChem)
Rows were chosen to be rich in hits. Some 19% of all compounds tested hit in one or more screens of this group.
DT40 TDP1 CPT – qHTS for Inhibitors of human tyrosyl-DNA phosphodiesterase 1 (TDP1): qHTS in cells in presence of CPT | chicken DT40 Tdp1-/-;hTDP1 cells + 20 nM CPT, ATP luminescence, 48 h | Potency, µM (highest dose often 46.2 µM), for the others: at the highest dose activity change, negative = growth inhibition, usual class: inhibitors | 12% of 420,000 active | AID 686979, 2013; also: nearly all actives have a fitted effect of over 55% in size
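Chicken DT40 Tdp1-/- cells complemented with human TDP1, 400 cells/well, exposed to compounds plus 20 nM camptothecin for at least 48 h at 37 C; viability read as ATP content by CellTiter-Glo luminescence.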
HT1080 IDH1KD tx – qHTS for induction of synthetic lethality in tumor cells producing 2HG: qHTS for the HT-1080-IDH1KD cell line; HT-1080 IDH1 knockdown viability, ATP luminescence, 48 h; Potency, µM (titrated, usually from 46.1 µM), without a hit: at the top dose activity, negative = toxicity, most hits filed as cytotoxic; 2% of 360,000 active;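 also: 0% = DMSO wells and -100% = cell-free medium wells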
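Using the IDH1-knockdown HT-1080 line run in the same batch and compound series as the NT line, viability after 48 h at 37 °C was determined by CellTiter-Glo luminescence and expressed as % activity.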
HT1080-NT tox – qHTS for induction of synthetic lethality in tumor cells producing 2HG: qHTS for the HT-1080-NT fibrosarcoma cell line; 1.6% of 360,000 active; HT-1080-NT fibrosarcoma viability, CellTiter-Glo ATP luminescence, 48 h; AID 686970, 2013; Potency, µM (titrated, usually from 46.1 µM), for inactives: top-dose activity, negative = less viability, most hits filed as cytotoxic;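 also: NT is the 2HG producing partner of a matched IDH1 knockdown line; 0% = DMSO-treated cells and -100% = media-only wells without cells; nearly all actives have a fitted effect of over 55% in size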
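Fibrosarcoma NT cells, 750 per well in 5% FBS RPMI, were exposed to compound for 48 hours. Viability: CellTiter-Glo luminescence.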
KB-3-1 cytotox – qHTS assay for MDR1-selective chemotherapeutics: Primary screen using the parental adenocarcinoma cell KB-3-1 | 1.4% of 400,000 active | Potency, µM (titrated, usually from 46.1 µM), usual class: cytotoxic | KB-3-1 viability, CellTiter-Glo ATP luminescence, 72 h; also: nearly all actives have a fitted effect of over 60% in size
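Viability of parental KB-3-1 cells, measured by CellTiter-Glo luminescence, followed a 72 h incubation at 37 °C with pinned compounds in phenol-red-free DMEM containing 10% FBS.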
KB-V1 MDR tox – qHTS assay for MDR1-selective chemotherapeutics: Primary screen using the drug-selected MDR subline cells KB-V1. 3.4% of 400,000 active. KB-V1 MDR cells viability, CellTiter-Glo, 72 h. Potency, µM (top dose mostly 46.1 µM), actives largely listed as cytotoxic. AID 1347076, 2019; also: nearly all actives have a fitted effect of over 60% in size
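Cytotoxicity toward P-gp-expressing KB-V1 cells was determined as loss of CellTiter-Glo luminescence after 72 h at 37 degrees C. Compounds were tested in quantitative HTS format across a concentration range, with curves fitted to normalized data.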
DT40 TDP1 no CPT – qHTS for Inhibitors of human tyrosyl-DNA phosphodiesterase 1 (TDP1): qHTS in cells in absence of CPT; Potency, µM (series often up to 46.2 µM), for the others: at the top dose activity change, negative = growth inhibition, hits mostly inhibitors; 15% of 420,000 active; DT40 Tdp1-/- hTDP1 cells, no CPT, ATP luminescence, 48 h; also: nearly all actives have a fitted effect of over 55% in size
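Chicken DT40 Tdp1-/- cells stably complemented with human TDP1 were seeded at 400 cells/well with DMSO in place of 20 nM camptothecin. After compound pinning, cells grew at least 48 hr at 37 °C; viability read by CellTiter-Glo luminescence.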
An asterisk follows results filed as active; i = inactive; ? = inconclusive; . = not tested or not shown; [ ] = remark or other dose. Calls follow the shape of the dose curve; as a rule, active = well fitted curve in the direction sought with a large enough effect; inconclusive = small, poorly fitted or top-dose-only effect, or another doubt; inactive = no such curve, though single readings can be large; an effect the other way counts as inactive or inconclusive. Unless noted, % is scaled to controls: 0 for no effect and ±100 for the full control effect; potency is read from the fitted curve at half-maximal effect.

SMILES | DT40 TDP1 CPT | HT1080 IDH1KD tx | HT1080-NT tox | KB-3-1 cytotox | KB-V1 MDR tox | DT40 TDP1 no CPT
C=CCNC(=S)N1N=C(c2ccco2)CC1c1ccco1 (stereo not drawn) | -9.7% | 2.0% | 3.5% | i | i | -28.0%
O=C(Nc1cc([N+](=O)[O-])ccc1F)C1CCN(S(=O)(=O)c2cccs2)CC1 | ? | 5.0% | -2.4% | . | . | ?
CCc1nc2c(cnn2-c2ccc(C)cc2)c(=O)n1Cc1ccccc1 | ? | . | . | i | i | ?
CCc1ccc(C2CC(=O)c3c([nH]c(C(=O)OC4CCCCCC4)c3C)C2)cc1 (stereo not drawn) | -26.6% | . | . | ? | i | -8.3%
CCOC(=O)[C@H]1[C@H]2COc3ccc(Cl)cc3[C@@H]2N2C(=O)CN(Cc3ccc(OC)cc3)C(=O)[C@@]12C | ? | -2.6% | 0.0% | i | i | 18.4µM*
COc1ccc(NC(=O)CN(C)S(=O)(=O)c2ccc3nc(C)sc3c2)cc1 | -19.1% | . | . | i | i | -11.0%
Cc1cc(C)cc(N=C2NC(=O)/C(=C/c3cccs3)S2)c1 | ? | -0.2% | 2.0% | i | i | 13µM*
O=C(O)/C=C/c1cn(Cc2ccccc2Cl)nc1-c1ccccc1 | ? | -4.8% | -6.4% | i | i | ?
COc1ccc2[nH]c(=O)c(C(c3nnnn3C3CCCC3)N3CCN(Cc4ccc5c(c4)OCO5)CC3)cc2c1 (stereo not drawn) | 25.9µM* | ? | -28.4% | i | ? | ?
Cc1cccc(N2CCN(S(=O)(=O)c3c(C(=O)N4CCCCC4)c(C)n(C)c3C)CC2)c1C | ? | -6.5% | -8.3% | i | i | ?
CCOC(=O)C1CCN(S(=O)(=O)c2ccccc2[N+](=O)[O-])CC1 | 28.4% | 1.4% | 14.7% | i | i | 7.1%
Cc1nc2ccn(Cc3cccs3)c(=O)c2cc1C(=O)NCc1ccccc1 | -11.0% | . | . | . | . | -17.8%
CC1=CC(=O)C(C(C)C)=C/C1=N\OC(=O)c1cccc2nc(C)oc12 | ? | 4.9% | 7.4% | i | i | 20.6µM*
CCN(CC)C(=O)CSc1nc(-c2ccccc2F)nc2c1Cc1c(CO)cnc(C)c1O2 | 3.66µM* | . | . | i | i | 4.61µM*
COCCN(Cc1cc2cc3c(cc2nc1Cl)OCO3)C(=O)Nc1ccc(F)cc1 | 16.4µM* | 17.3% | -4.2% | 16.4µM* | ? | 11.2µM*
CCc1ccccc1OCC(=O)N(CC)CC(=O)NCc1ccc(F)cc1 | -2.3% | -1.4% | -4.0% | i | i | ?
COc1ccccc1-c1nc2c(c(SCC(=O)Nc3ccc(C)c(C)c3)n1)Cc1c(CO)cnc(C)c1O2 | 16.4µM* | . | . | . | . | 9.2µM*
CCOc1cc2[nH]c(=S)n(Cc3ccc(C(=O)NCCCN4CCOCC4)cc3)c(=O)c2cc1OCC | ? | 12.1% | 11.6% | i | i | 18.4µM*
O=C(Nc1ccc(Cl)cc1)Nc1nnc(CSc2ccc(Cl)cc2)s1 | 4.61µM* | 29.5% | 16.9% | ? | ? | 2.59µM*
Cc1cccc(NC(=O)CSc2nc(-c3cccc(C)c3)nc3c2Cc2c(CO)cnc(C)c2O3)c1 | ? | . | . | i | i | -28.9%
COc1cc(-c2ncc3ccccn23)cc(OC)c1OC | -17.0% | 0.8% | 2.5% | i | 14.6µM* | -4.4%
Cc1ccc(-n2cc(-c3ccccc3)nc2S(=O)(=O)CC(=O)Nc2ccc(F)cc2)cc1 | 23.1µM* | . | . | ? | ? | ?
Cc1ccc(OCCOCCNC(C)C)c(Br)c1 | -26.6% | -7.6% | -13.8% | i | i | -23.4%
CC(=O)NC(c1cccc(F)c1)c1nc(-c2ccccc2)cs1 (stereo not drawn) | ? | 1.8% | 3.3% | i | ? | -27.9%
CCc1ccc(C(=O)C[n+]2cccc3cc(OC)ccc32)cc1 | 2.91µM* | -16.2% | -17.1% | 13µM* | i | 3.26µM*
SMILES | DT40 TDP1 CPT | HT1080 IDH1KD tx | HT1080-NT tox | KB-3-1 cytotox | KB-V1 MDR tox | DT40 TDP1 no CPT
Cc1cccc(N2CCN(S(=O)(=O)c3c(C)[nH]c(C)c3C(=O)N3CCCCC3)CC2)c1C | 20.6µM* | ? | -24.4% | ? | i | ?
COc1ccc(C(=O)Nc2ccc(C)cn2)c(OC)c1 | 20.6µM* | -7.9% | ? | ? | 16.4µM* | ?
CC(=O)Nc1ccc(C)cc1-c1nc2ccccc2n(CC(=O)Nc2cc(Cl)ccc2C)c1=O | ? | . | . | i | i | 0.9%
O=C1NC[C@@H](CCCCN2CCN(CC3CCCCC3)C(=O)C2=O)N(CC2CCCCC2)C1=O | 4.2% | ? | 9.2% | ? | i | -13.2%
COc1ccc(-c2nc(CCNC(=O)c3ccco3)cs2)cc1OC | ? | -0.2% | -13.2% | i | i | 20.6µM*
COc1ccccc1C1CC(c2ccccc2)Nc2ncnn21 (stereo not drawn) | 8.2µM* | ? | ? | ? | ? | 23.1µM*
CCOc1ccc(NCc2nc3ccccc3n2CCOc2ccccc2)cc1 | ? | ? | -14.1% | ? | ? | ?
Cc1ccc(N=c2ssnc2Cl)cc1 | 5.8µM* | ? | ? | ? | i | 3.66µM*
